Assay outcomes as filed in PubChem BioAssay.
Compounds with a hit are over-represented: about 12% of the library has one in this group of screens.
Sfp PPTase inh: qHTS Assay for Inhibitors of Bacillus subtilis Sfp phosphopantetheinyl transferase (PPTase); 4'-phosphopantetheinyl transferase ffp (Bacillus subtilis), Q9F4F7; Biochemical Sfp PPTase activity, qHTS; Potency, µM, inactives show largest response in the series, negative = inhibition, most hits filed as inhibitors; actives 3.5% (n = 310,000); AID 1490, 2009;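 further: the enzyme is Sfp with the accession as filed and its product quenches rhodamine fluorescence; 0% = enzyme reaction without inhibitor and -100% = no enzyme wells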
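Reaction rates are the 30-min fluorescence difference (ex 525, em 598 nm) in wells containing 15 nM Sfp, 5 uM rhodamine-CoA and 12.5 uM BHQ-2-YbbR at pH 7.6 with 10 mM MgCl2.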
G9a inh: qHTS Assay for Inhibitors of Histone Lysine Methyltransferase G9a; Histone-lysine N-methyltransferase EHMT2 (Homo sapiens), Q96KQ7; G9a H3K9 monomethylation, AlphaScreen, 2 h; Potency, µM (doses to about 102 µM), inactives show top-dose activity, negative = inhibition, most hits filed as inhibitors; actives 8.8% (n = 350,000); further: on the % scale 0 is the no-effect control and ±100 the full control effect; nearly all actives have a fitted effect of over 75% in size
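G9a (20 nM) was preincubated 15 min with compound, then reacted 2 h at room temperature with 500 nM biotin-H3K9 peptide and 20 µM SAM. Monomethyl-H3K9 detected by AlphaScreen using anti-H3K9me1 antibody.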
BAZ2B block: qHTS Assay for Inhibitors of BAZ2B; Bromodomain adjacent to zinc finger domain protein 2B (Homo sapiens), Q9UIF8; AlphaScreen BAZ2B-H3K14Ac peptide displacement; Potency, µM (series often up to 114 µM), inactives show at the highest dose activity change, negative = inhibition, usual class: inhibitors; actives 4.4% (n = 360,000); AID 504333, 2011; further: on the % scale 0 is the no-effect control and ±100 the full control effect; nearly all actives have a fitted effect of over 60% in size
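Compounds, titrated to a top concentration of 110 uM, were incubated 30 min at room temperature with preformed BAZ2B/acetyl-K14 H3 peptide complex (50 nM each). Proximity signal was measured by AlphaScreen after 20 min with beads.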
L3MBTL1 inh: qHTS Assay for the Inhibitors of L3MBTL1 | AlphaScreen L3MBTL1–H3K9me1 peptide binding | Potency, µM (titrated, usually from 57.1 µM), without a hit: at the highest dose activity, negative = inhibition, hits mostly inhibitors | actives 0.66% (n = 230,000); further: on the % scale 0 is the no-effect control and ±100 the full control effect; nearly all actives have a fitted effect of over 60% in size
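Displacement of a biotinylated histone H3(1-15) peptide monomethylated at Lys9 (75 nM) from L3MBTL1 (50 nM) was measured by AlphaScreen after a 30 min room-temperature compound incubation; cefsulodin titration served as intraplate control.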
HP1b binding inh: HTS for Inhibitors of HP1-beta Chromodomain Interactions with Methylated Histone Tails | AID 540317, 2011 | Potency, µM (doses to about 114 µM), inactives show top-dose activity change, negative = inhibition, most hits filed as inhibitors | AlphaScreen HP1-beta / biotin-H3K9me3 peptide binding | Chromobox protein homolog 1 (Homo sapiens), P83916 | actives 0.56% (n = 390,000); further: nearly all actives have a fitted effect of over 70% in size
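AlphaScreen: HP1-beta (50 nM) preformed 30 min with biotin-H3(1-18)K9me3 peptide (50 nM) in PBS pH 7.4, 0.01% Tween-20. Compound added for 30 min at RT, then streptavidin donor/nickel chelate acceptor beads (10 ug/mL) for 30 min.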
JMJD2A Tudor inh: qHTS Assay for Inhibitors of JMJD2A-Tudor Domain | Lysine-specific demethylase 4A (Homo sapiens), O75164 | AID 504339, 2011 | Potency, µM (series often up to 114 µM), without a hit: at the highest dose activity change, negative = inhibition, most hits filed as inhibitors | AlphaScreen JMJD2A-Tudor / H3K4me3 peptide binding | actives 4.4% (n = 390,000); further: on the % scale 0 is the no-effect control and ±100 the full control effect; nearly all actives have a fitted effect of over 50% in size
* = called active by the depositor; ? = inconclusive; / = no result given; [ ] = dose if it differs, or a comment. The call rests on the fitted dose curve; in most records, active means well fitted curve in the direction sought with a large enough effect; inconclusive means small, poorly fitted or top-dose-only effect, or another doubt; inactive means no such curve, though single readings can be large; an effect the other way counts as inactive or inconclusive. Potency means the concentration at half of the fitted maximal effect.

SMILES	Sfp PPTase inh	G9a inh	BAZ2B block	L3MBTL1 inh	HP1b binding inh	JMJD2A Tudor inh
CC(NC(=O)c1ccco1)C(c1cccs1)N1CCN(c2ccc(F)cc2)CC1 (stereo not given)	2%	50µM*	50µM*	-15%	-15%	-35%
Cn1cccc1/C=N/N1CCN(c2ccccn2)CC1	-83%	16µM*	50µM*	-12%	-58%	?
COc1ccc(C(=O)Nc2ccc(-c3n[nH]c(=S)o3)cc2)cc1OC	16µM*	1.6µM*	?	/	-25%	?
CCOC(=O)c1c(-c2ccc(OC)cc2)csc1NC(=O)CCN1C(=O)c2ccccc2C1=O	50µM*	?	-18%	-3%	-32%	-33%
O=S(=O)(O)CC(S)CS (stereo not given)	2.8µM*	-34%[2.33 µM]	/	/	/	/
COc1cccc(-c2cc(=O)c3cc(NC(=O)c4ccc(Cl)cc4)ccc3[nH]2)c1	9%	50µM*	-28%	4%	13%	-15%
CCc1ccccc1NC(=O)CSc1nnc(COc2ccccc2Cl)o1	/	-31%[59 µM]	-1%	/	36%	3%
COc1cc(SC#N)ccc1N=Cc1c(C)[nH]n(-c2ccc(C)cc2C)c1=O	-11%	13µM*	-38%	/	7%	-28%
O=C(N/N=C1/C[C@@H](O)[C@@H](O)[C@@H]2[C@H]3C(=O)N(c4ccc(F)cc4F)C(=O)[C@@H]3CC[C@@H]12)OCc1ccccc1	-6%	/	/	/	/	/
CC(C)(C)C(=O)Nc1c2c(nn1-c1ccc(F)cc1)CSC2	19%	63%[59 µM]	-12%	/	14%[57 µM]	-14%
CCn1c(-c2cc(-c3cccc(OC)c3)nc3ccccc23)n[nH]c1=S	?	1.1µM*	?	/	-2%	-36%
COc1ccc(-n2cc(-c3ccc(Br)cc3)[nH]c2=S)cc1	-1%	-20%	?	?	26%	-11%
COc1ccc(S(=O)(=O)N(C)c2ccc(C(=O)N3CCN(C)CC3)cc2)cc1	6%	50µM*	-5%	/	28%[57 µM]	3%
CCc1c(C)sc2c1CCN(C(=O)Nc1cc(C)ccc1C)C2c1ccc(OC)cc1 (stereo not given)	/	1%[59 µM]	-22%	/	21%	-12%
CCC(C)(C)NC(=O)C1CCN(S(=O)(=O)c2c(C)noc2/C=C/c2ccc(C)cc2)CC1	/	11%[59 µM]	1%	/	12%[57 µM]	-18%
O=C(COc1c(Br)cc(Br)c2cccnc12)N1CCCCC1	-1%	8%	?	-30%	37%	-11%
CCCC(CCC)=NNc1ccc(S(=O)(=O)Nc2ccccc2OC)cc1[N+](=O)[O-]	-2%	?	10µM*	?	28µM*	14µM*
CC1=C(C(=O)OCC2CCCO2)C(c2ccc(C)o2)C2=C(CC(c3ccc(N(C)C)cc3)CC2=O)N1 (stereo not given)	8%	11µM*	40µM*	-27%	/	/
O=C(CSc1nc2c(cnn2-c2ccc(F)cc2)c(=O)[nH]1)N1N=C(c2cccs2)CC1c1ccc(F)cc1 (stereo not given)	10%	32µM*	1.3µM*	4%	/	/
CCOC(=O)c1ccc(NC(=O)Cn2nc(C)c3nn(-c4ccc(Cl)cc4)c(C)c3c2=O)cc1	/	-2%[59 µM]	3%	/	21%[57 µM]	-14%
CCOc1ccccc1/C=C\c1nc(O)c([N+](=O)[O-])c(=O)[nH]1	1%	-10%	-17%	/	22%	13%
CC(=O)N(c1ccc2oc(=O)sc2c1)S(=O)(=O)c1cccc2cccnc12	-13%	22µM*	-19%	/	22%	-12%
CC(=O)c1ccc(NCC(=O)N2CCN(S(=O)(=O)c3ccccc3)CC2)cc1	/	22%[12.7 µM]	1%	7%	34%	1%
